{"source": "the supplement of paper PMC6897291", "tested_on": "RIVA", "test": "growth inhibition by drug alone (1 - RLU/untreated control) (fraction); higher = stronger inhibition", "conditions": "177Lu-lilotomab satetraxetan 0 ug/ml", "description": "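RIVA (RI-1) ABC-DLBCL cells were pretreated or not for 18 h with 0.5 ug/ml 177Lu-lilotomab satetraxetan (600 MBq/mg), washed and seeded (3000 cells/well) on 384-well plates pre-printed with the Selleck Cambridge Cancer Compound library. Viability was read by RealTime-Glo luminescence on days 3-6 after seeding. Effect = 1 - RLU/mean RLU of the 48 untreated no-drug control wells per plate; Bliss score = (M-E)/(1-Fa).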"}
{"smiles": "CCC(CC)CC1(C(=O)Nc2ccccc2SC(=O)C(C)C)CCCCC1", "values": [{"measurement": "growth inhibition by drug alone", "setting": "10 nM, time (day): 3", "value": -0.0908}, {"measurement": "growth inhibition by drug alone", "setting": "10 nM, time (day): 4", "value": -0.101}, {"measurement": "growth inhibition by drug alone", "setting": "10 nM, time (day): 5", "value": -0.128}, {"measurement": "growth inhibition by drug alone", "setting": "10 nM, time (day): 6", "value": -0.174}, {"measurement": "growth inhibition by drug alone", "setting": "100 nM, time (day): 3", "value": -0.0374}, {"measurement": "growth inhibition by drug alone", "setting": "100 nM, time (day): 4", "value": -0.15}, {"measurement": "growth inhibition by drug alone", "setting": "100 nM, time (day): 5", "value": -0.166}, {"measurement": "growth inhibition by drug alone", "setting": "100 nM, time (day): 6", "value": -0.178}]}
{"smiles": "Cc1nc(Nc2ncc(C(=O)Nc3c(C)cccc3Cl)s2)cc(N2CCN(CCO)CC2)n1", "values": [{"measurement": "growth inhibition by drug alone", "setting": "10 nM, time (day): 3", "value": 0.376}, {"measurement": "growth inhibition by drug alone", "setting": "10 nM, time (day): 4", "value": 0.323}, {"measurement": "growth inhibition by drug alone", "setting": "10 nM, time (day): 5", "value": 0.282}, {"measurement": "growth inhibition by drug alone", "setting": "10 nM, time (day): 6", "value": 0.128}, {"measurement": "growth inhibition by drug alone", "setting": "100 nM, time (day): 3", "value": 0.779}, {"measurement": "growth inhibition by drug alone", "setting": "100 nM, time (day): 4", "value": 0.826}, {"measurement": "growth inhibition by drug alone", "setting": "100 nM, time (day): 5", "value": 0.856}, {"measurement": "growth inhibition by drug alone", "setting": "100 nM, time (day): 6", "value": 0.867}]}
{"smiles": "CCOc1cc(C(=O)Nc2ccc(Cl)c(-c3nc4ccccc4[nH]3)c2)cc(OCC)c1OCC", "values": [{"measurement": "growth inhibition by drug alone", "setting": "10 nM, time (day): 3", "value": 0.0892}, {"measurement": "growth inhibition by drug alone", "setting": "10 nM, time (day): 4", "value": 0.061}, {"measurement": "growth inhibition by drug alone", "setting": "10 nM, time (day): 5", "value": 0.00986}, {"measurement": "growth inhibition by drug alone", "setting": "10 nM, time (day): 6", "value": -0.126}, {"measurement": "growth inhibition by drug alone", "setting": "100 nM, time (day): 3", "value": 0.409}, {"measurement": "growth inhibition by drug alone", "setting": "100 nM, time (day): 4", "value": 0.248}, {"measurement": "growth inhibition by drug alone", "setting": "100 nM, time (day): 5", "value": 0.22}, {"measurement": "growth inhibition by drug alone", "setting": "100 nM, time (day): 6", "value": 0.167}]}
{"smiles": "CC(C)C[C@H](NC(=O)CNC(=O)c1cc(Cl)ccc1Cl)B(O)O", "values": [{"measurement": "growth inhibition by drug alone", "setting": "10 nM, time (day): 3", "value": -0.217}, {"measurement": "growth inhibition by drug alone", "setting": "10 nM, time (day): 4", "value": -0.196}, {"measurement": "growth inhibition by drug alone", "setting": "10 nM, time (day): 5", "value": -0.201}, {"measurement": "growth inhibition by drug alone", "setting": "10 nM, time (day): 6", "value": -0.298}, {"measurement": "growth inhibition by drug alone", "setting": "100 nM, time (day): 3", "value": 0.177}, {"measurement": "growth inhibition by drug alone", "setting": "100 nM, time (day): 4", "value": 0.166}, {"measurement": "growth inhibition by drug alone", "setting": "100 nM, time (day): 5", "value": 0.0904}, {"measurement": "growth inhibition by drug alone", "setting": "100 nM, time (day): 6", "value": -0.0331}]}
{"smiles": "Cn1c(=O)c(F)c(Nc2ccc(I)cc2F)c2c(=O)n(C[C@@H](O)CO)cnc21", "values": [{"measurement": "growth inhibition by drug alone", "setting": "10 nM, time (day): 3", "value": 0.0885}, {"measurement": "growth inhibition by drug alone", "setting": "10 nM, time (day): 4", "value": 0.0594}, {"measurement": "growth inhibition by drug alone", "setting": "10 nM, time (day): 5", "value": -0.0237}, {"measurement": "growth inhibition by drug alone", "setting": "10 nM, time (day): 6", "value": -0.205}, {"measurement": "growth inhibition by drug alone", "setting": "100 nM, time (day): 3", "value": -0.0966}, {"measurement": "growth inhibition by drug alone", "setting": "100 nM, time (day): 4", "value": -0.077}, {"measurement": "growth inhibition by drug alone", "setting": "100 nM, time (day): 5", "value": -0.161}, {"measurement": "growth inhibition by drug alone", "setting": "100 nM, time (day): 6", "value": -0.342}]}
